High-throughput results deposited in PubChem by National Center for Advancing Translational Sciences (NCATS).
Methyltransferases: Primary Screen for Target Class Profiling of Small Molecule Inhibitors of Methyltransferases | purified enzyme, MTase-Glo SAH luminescence; hits give low values | actives 3.9% (n = 25,000) | calls only at 40 µM; call rule not given here
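Each enzyme was reacted with SAM and its substrate, with compounds tested once at 40 uM; SAH formed was read by MTase-Glo luminescence.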
An asterisk follows results filed as active; ! = not active in a repeat. Shown is part of a subset that was picked to be rich in hits. % is set by controls: 0 for no effect and ±100 for the full control effect.

CCCn1c(=O)c2ccc(Cl)cc2n2c(SCC(=O)Nc3ccc(OC)cc3)nnc12 was read as Methyltransferases inactive.
Screening CC1(C)CCCC2(C)C(C(=O)O)=CCC12 (centres undefined) returned Methyltransferases inactive.
For C=C1C(=O)OC2C(OC(=O)C=C(C)C)C(C)=C3C(=O)C=C(C)C3C(O)C12 (centres undefined) the results were Methyltransferases active.
`CCOC(=O)c1cc2n(n1)CC(C)(C(=O)NC1CCC(C)CC1)N(c1ccc(C)c(Cl)c1)C2=O` (centres undefined) gave Methyltransferases inactive.
`CC(=O)NC(Cc1ccccc1)C(=O)NC(C(=O)O)C(C)C` (centres undefined) gave Methyltransferases inactive.
Cc1ccc(NC(=O)CSc2nnc3n(CC(C)C)c(=O)c4ccccc4n23)c(C)c1 was read as Methyltransferases inactive.
CCCn1c(=O)c2ccc(C(=O)NC(C)C)cc2n2c(SCc3ccccc3F)nnc12 was read as Methyltransferases inactive.
For Cc1cccc(CNC(=O)C2(C)Cn3cnc(C(=O)N4CCOCC4)c3C(=O)N2C2CC2)c1 (centres undefined) the results were Methyltransferases inactive.
Screening CC(C)n1c(=O)c2ccc(C(=O)NC3CCCC3)cc2n2c(=O)n(Cc3ccccc3Cl)nc12 returned Methyltransferases inactive.
`CCN1CCN(Cc2ccc(-c3cc4c(N[C@H](C)c5ccccc5)ncnc4[nH]3)cc2)CC1` gave Methyltransferases active.
For CCC(C)C(=O)O[C@H]1[C@@H](O[C@H]2O[C@H](CO)[C@@H](O)[C@H](O)[C@H]2O)O[C@H](CO)[C@@H](O)[C@@H]1O (some centres undefined) the results were Methyltransferases inactive.
COC(=O)C1=CO[C@@H](O[C@@H]2O[C@H](CO)[C@@H](O)[C@H](O)[C@H]2O)[C@H]2[C@@H]1CC(OC)O[C@@H]2C (some centres undefined) was read as Methyltransferases active.
For Cc1ccc(Cn2c(=O)c3ccccc3n3c(SCC(=O)NC4CCCCC4)nnc23)cc1 the results were Methyltransferases inactive.
CCc1ccccc1CN1CCCC2(Cc3ccccc3CNC2=O)C1 (centres undefined) was read as Methyltransferases inactive.
For CCc1ccc(/C=C2/SC(=S)NC2=O)cc1 the results were Methyltransferases active.
Screening CN1C(=O)c2cc(NC(=O)c3cccc(N(C)C)c3)ccc2N2CCN=C12 returned Methyltransferases inactive.
`CCCN1C(=O)c2c(C(=O)NCCCc3ccccc3)ncn2CC1(C)C(=O)NC1CCCC1` (centres undefined) gave Methyltransferases inactive.
For CCOC(=O)c1cnc2ccc(Br)cc2c1Nc1ccc(C(C)=O)cc1 the results were Methyltransferases inactive.
`CCCN1C(=O)c2c(-n3cccc3)c3cc(C)ccc3n2CC1(C)C(=O)NCCC(C)C` (centres undefined) gave Methyltransferases inactive.
Screening O=C(c1cccnc1)N1CC[C@H](c2nc3ccccc3o2)C1 returned Methyltransferases inactive.
Screening Cc1cccc([S+](=O)([O-])N2CCC3(CC2)OCCN(CC2CC2)C3=O)c1 returned Methyltransferases inactive.
For Cc1ccc(C2c3cccn3-c3sc4c(c3CN2C(=O)NCc2ccccc2)CCCC4)cc1 (centres undefined) the results were Methyltransferases inactive.
`COc1ccccc1C(=O)N1CC(N(C)c2ccccc2C)C1` gave Methyltransferases inactive.
CCOc1ccccc1CNC(=O)c1cc2n(n1)CC(C)(C(=O)NC1CCCC1)N(C)C2=O (centres undefined) was read as Methyltransferases inactive.
`COc1ccc(-c2noc(-c3nc(-c4ccc(N(C)C)cc4)no3)n2)cc1OC` gave Methyltransferases inactive.
For Cc1cccc(N2C(=O)c3cc4sccc4n3CC2(C)C(=O)NC2CCCC(C)C2C)c1C (centres undefined) the results were Methyltransferases inactive.
For CCc1ccc(N2C(=O)c3c(C(=O)OC)ncn3CC2(C)C(=O)NCCCOC(C)C)cc1 (centres undefined) the results were Methyltransferases inactive.
Screening O=C(Nc1ccc(-n2nc(C(F)(F)F)cc2C(F)(F)F)cc1)c1ccncc1F returned Methyltransferases inactive.
Screening c1ccc(O[C@H]2COCCN(Cc3cccc4c3OCO4)C2)cc1 returned Methyltransferases inactive.
`CC(C)CNc1ccc2c(n1)C(C)(C(=O)NCc1cccnc1)CN(Cc1ccccc1)C2` (centres undefined) gave Methyltransferases inactive.
Screening CCC1c2ccc(C)n2CCN1C(=O)Nc1ccc(C)cc1C (centres undefined) returned Methyltransferases inactive.
NC(Cc1cccc(-c2ccccc2CP(=O)(O)O)c1)C(=O)O (centres undefined) was read as Methyltransferases inactive.
O=C(NC1CCCN(c2cc(N3CCCC3)ncn2)C1)c1ccco1 (centres undefined) was read as Methyltransferases inactive.
Screening COC(=O)c1cc2n(n1)CC(C)(C(=O)NC1CCCCC1)N(c1ccc(OC)cc1)C2=O (centres undefined) returned Methyltransferases inactive.
Screening CC1(C)CCC(C)(C)c2cc(C#Cc3ccc(C(=O)O)cc3)ccc21 returned Methyltransferases active.
`CCN1C(=O)c2cc(C(=O)N3CCN(c4ccccc4F)CC3)nn2CC1(C)C(=O)NC1CCCC1` (centres undefined) gave Methyltransferases inactive.
Screening O=C1NC(=O)/C(=C/c2ccc3nccnc3c2)S1 returned Methyltransferases inactive.
O=C(O)c1cccnc1Nc1cccc(C(F)(F)F)c1 was read as Methyltransferases inactive.
For COc1cccc(C(=O)Cn2nc3n(C)c(=O)c4ccc(C(=O)NC5CCCC5)cc4n3c2=O)c1 the results were Methyltransferases inactive.
Screening CCCN1C(=O)c2cc(C(=O)NCCCOCC)nn2CC1(C)C(=O)NC1CCCC1 (centres undefined) returned Methyltransferases inactive.
Screening COc1ccc(-c2cc3n(n2)CC(C)(C(=O)NCc2ccccc2)N(c2cc(Cl)ccc2C)C3=O)cc1 (centres undefined) returned Methyltransferases inactive.
Screening CN1CCc2c(c3ccccc3n2Cc2ccc(C(=O)NO)cc2)C1 returned Methyltransferases active!.
CC1(C(=O)NCc2ccccc2)Cn2c(nc3ccccc32)C(=O)N1Cc1ccccc1Cl (centres undefined) was read as Methyltransferases inactive.
CC12CCC3C(C)(C)C(O)CCC3(C)C1Cc1c(oc(C(=O)O)cc1=O)O2 (centres undefined) was read as Methyltransferases inactive.
For C[C@]1(C2CCCC2)Cc2cc(OCC(=O)O)c(Cl)c(Cl)c2C1=O the results were Methyltransferases active.
CCC(C)NC(=O)c1ccc2c(=O)n(CC(C)C)c3n[nH]c(=O)n3c2c1 (centres undefined) was read as Methyltransferases inactive.
